Source: PubChem BioAssay
Shiga toxin inh: blocks Shiga toxin action in Vero cells; inhibition, % at 38.7 µM; 290,000 compounds, 9.2% hits; Vero cells, Shiga toxin protein synthesis inhibition reporter; in the data active means inhibition mostly above about 28%, no sharp cut-off; inactive means mostly below about 43%
AMA1 RON2 block: inhibitors of Plasmodium falciparum AMA1-RON2 interaction; 360,000 compounds, 0.2% hits; Potency, µM (series often up to 58.2 µM), most hits filed as inhibitors; AlphaScreen AMA1-biotinylated RON2 peptide binding; further: nearly all actives have a fitted effect of over 45% in size
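AMA1 (3D7) with his tag at 25 nM final met compounds first, then biotinylated RON2 peptide at 25 nM; detection used donor plus acceptor beads, 10 µg/mL apiece, read by AlphaScreen after 30 min at room temperature.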
AmpC inh detg: blocks E. coli AmpC beta-lactamase in detergent assay. P00811. AmpC hydrolysis of nitrocefin, absorbance 480 nm, 0.01% Triton. Potency, µM (highest dose often 114 µM), usual class: inhibitors. 370,000 compounds, 0.041% hits. AID 485294; further: nearly all actives have a fitted effect of over 25% in size
Target sequence (P00811 whole entry, looked up): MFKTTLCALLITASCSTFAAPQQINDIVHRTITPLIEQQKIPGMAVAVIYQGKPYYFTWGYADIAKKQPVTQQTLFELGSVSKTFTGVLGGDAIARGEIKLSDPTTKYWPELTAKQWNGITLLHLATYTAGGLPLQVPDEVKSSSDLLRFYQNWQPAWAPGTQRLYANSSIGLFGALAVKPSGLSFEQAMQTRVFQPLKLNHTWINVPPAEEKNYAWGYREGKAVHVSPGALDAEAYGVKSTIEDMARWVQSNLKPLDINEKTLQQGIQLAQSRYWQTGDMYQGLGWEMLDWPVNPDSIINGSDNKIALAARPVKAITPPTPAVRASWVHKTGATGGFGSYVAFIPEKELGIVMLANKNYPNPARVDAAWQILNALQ
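20 mM phosphate pH 7.0 + 0.01% (detergent screen) or 0.0001% Triton X-100; 5.3 nM AmpC reagent; cpd preinc 15 min RT; nitrocefin (800 uM stock) to start; A480 q20 s × 4 min; Activity was normalised to no-enzyme and no-compound control wells.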
Cycloheximide cs: affects cycloheximide protein synthesis inhibition readout, counter-screen | cell reporter, cycloheximide protein synthesis inhibition counterscreen | max response, % | 300,000 compounds, 12% hits | AID 2314; in the data active means max response mostly above about 13%, no sharp cut-off; inactive means mostly below about 14%; further: read at 38.3 µM for the half of the compounds with a filed dose
AmpC inh no detg: blocks E. coli AmpC beta-lactamase in detergent-free assay; AID 485341; Potency, µM (highest dose often 57.1 µM), most hits filed as inhibitors; AmpC nitrocefin hydrolysis, absorbance 480 nm, 0.0001% Triton; 330,000 compounds, 0.52% hits; P00811; further: nearly all actives have a fitted effect of over 20% in size
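20 mM phosphate pH 7.0 + 0.01% (detergent screen) or 0.0001% Triton X-100; 5.3 nM AmpC reagent; cpd preinc 15 min RT; nitrocefin (800 uM stock) to start; A480 q20 s × 4 min; Activity was normalised to no-enzyme and no-compound control wells.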
SARS PLP yeast: SARS-CoV PLP inhibition in yeast; S. cerevisiae expressing SARS-CoV PLpro, growth rescue; Potency, µM (titrated, usually from 32.9 µM), most hits filed as activators; 330,000 compounds, 0.19% hits; calls by dose curve; further: nearly all actives have a fitted effect of over 55% in size
Numbers stand for hits; n = inactive; u = inconclusive; x = not tested or not shown; + = active, no number; [ ] = dose if it differs, or a comment. The sample as a whole holds a higher share of hits than the screen did. Unless noted, the call rests on the fitted dose curve; in most records, active means well fitted curve in the direction sought with a large enough effect; inconclusive means small, poorly fitted or top-dose-only effect, or another doubt; inactive means no such curve, though single readings can be large; an effect the other way counts as inactive or inconclusive.

SMILES | Shiga toxin inh | AMA1 RON2 block | AmpC inh detg | Cycloheximide cs | AmpC inh no detg | SARS PLP yeast
CSc1nncc(-c2ccc(F)cc2)n1 | n | n | n | 14 | n | n
O=[N+]([O-])c1ccc2nc(-[n+]3c(-c4ccccc4)cc(-c4ccccc4)cc3-c3ccccc3)[nH]c2c1 | n | n | n | n | n | n
Fc1ccc(Cn2cnc3ccccc32)cc1 | n | n | n | n | n | n
CCOC(=O)C(Cc1c[nH]c2ccccc12)NC(=O)c1ccccc1Br (stereo not given) | 53 | n | n | 37 | n | n
CCN(CC)CCCNC(=S)N1CCN(c2nc(-c3ccc(F)cc3)cs2)CC1 | x | n | n | n | n | n
CC(=O)c1ccc(NC(=S)N2CCCCCC2)cc1 | 66.9 | n | n | 21.2 | n[2.29 µM] | n
Cc1ccc2nc(N3CCC(C(=O)N4CCN(c5cccc(Cl)c5)CC4)CC3)[nH]c2c1 | x | x | n | x | x | x
COc1ccc(NC(=O)c2cc(-c3ccco3)on2)c(OC)c1 | n | n | n | n | n | n
COc1cc(OC)cc(C(=O)NCC(=O)Nc2ccc(C)c(Cl)c2)c1 | n | n | n | n | n | n
NC(=O)c1ccsc1NC(=O)c1cc(=O)c2ccccc2o1 | n | n | n | 44 | n | n
CC(=O)NCCNC(=O)c1ccc(CSc2ccc(Cl)cc2)cc1 | 94 | n | n | 37 | n | n
COCCn1c(C(F)(F)F)ccc(NC(=O)c2ccccc2)c1=O | 51 | n | n | 48 | n | n
Cc1nnc2c3ccccc3c(-c3cccs3)nn12 | n | n | n | n | n | n
Cc1cc(N/N=C/c2ccccc2Br)nc2ccccc12 | 75 | n | u | 42 | n | n
O=C(O)CCC(=O)NNc1ncnc2ccccc12 | 73 | n | n | 46 | n | n
COc1ccc(-c2cc(C(=O)N/N=C(\C)c3cccnc3)c3ccccc3n2)cc1 | n | n | n | 12.0 | n | n
O=C(/C=C/Nc1cccc(O)c1)c1ccccc1 | n | n | n | n | n | n
CCCc1c(-c2ccc(F)cc2)ncn1Cc1ccccc1OC | x | n | x | x | x | x
CC1=NN(C(N)=S)C(=O)C1N=Nc1cccc(C)c1 (stereo not given) | n | n | n | 22 | n | n
Cc1ccc(Oc2cc(C)nc(-c3ccccc3O)n2)cc1 | n | n | n | 36.6 | n | n
Cc1nc(C)c(-c2csc(Nc3ccc(F)cc3)n2)s1 | 64 | n | u | 33 | n | n
Cc1ccc(NC(=O)C2CCN(c3ncnc4c3nc3n4CCCCC3)CC2)nc1 | n | u | n | n | n | n
COc1ccc(NC(=O)CNS(=O)(=O)c2cccs2)cc1 | n | n | n | n | n | n
O=c1oc2c(O)cccc2cc1-c1nc2ccccc2[nH]1 | 69 | n | n | 47 | n | n
Cc1ccc(CCNc2nc3ccccc3c3nc(-c4cccnc4)nn23)cc1 | x | x | n | x | x | x
SMILES | Shiga toxin inh | AMA1 RON2 block | AmpC inh detg | Cycloheximide cs | AmpC inh no detg | SARS PLP yeast
O=C1CCCN1CCCNC(=S)Nc1ccccc1 | n | n | n | n | n | n
Cc1ccc(C2=NN(S(C)(=O)=O)C(c3ccc4c(c3)OCO4)C2)cc1 (stereo not given) | + | n | u | 76 | n | n
COc1cccc(-c2nc3ccc(C(=O)N4CCCC(O)C4)cc3o2)c1 (stereo not given) | 112 | n | n | 59 | n | n
Cc1ccc(C(=O)CSc2ccccn2)cc1 | 113 | n | n | 46 | n | n
O=C(CNC(=O)c1cc(Cl)cc([N+](=O)[O-])c1)OCC(=O)N1CCCCC1 | x | n | n | x | n | n
CC1CCCCN1C(=O)CSc1nnc(-c2ccco2)o1 (stereo not given) | 108.1 | n | n | 36.8 | n | n
O=S(=O)(c1cccs1)N1CCCc2cccc(O)c21 | 80 | n | n | 54 | n | n
S=C(NCCc1ccc(Cl)cc1)NC1CCCC1 | 71 | n | n | 44 | n | n
COc1ccc(C(=O)NC(C)c2nc3ccccc3[nH]2)cc1OC (stereo not given) | n | n | n | n | n | n
O=C(O)c1ccc(CSc2nc3ccccc3o2)cc1 | n | n | n | n | n | n
CCn1c(SCC(=O)N=Nc2c(O)[nH]c3ccccc23)nc2ccccc21 | n | n | n | n | 5µM | n
COc1cccc(CN(C)C[C@@H]2OCc3ccccc3-c3c(n(C)c4ccccc34)C(=O)N([C@@H](C)CO)C[C@H]2C)c1 | x | n | x | x | x | x
CCCCOc1ccc(-c2ncc([N+](=O)[O-])cn2)cc1 | n | n | n | n | n | n
O=C(Nc1ccc(S(=O)(=O)N2CCOCC2)cc1)c1ccco1 | n | n | n | n | n | n
COc1ccc(C2=C(C(C)=O)Sc3nnc(-c4ccccc4)n3N2C(C)=O)cc1 | x | x | n | x | x | x
O=C(Nc1ccc(F)cc1)c1cccc(C(=O)Nc2ccc(F)cc2)c1 | n | n | n | n | n | n
Nc1c(O)ccc2c1C(=O)c1ccccc1C2=O | n | u | n | 12 | n | n
COC(=O)c1ccc(N=NNc2ccccc2)cc1 | 131 | n | n | 53 | n | n
Cc1ccccc1C(=O)N/N=C/c1ccncc1 | n | n | n | n | n | n
CCOC(=O)N1CCN(C(=O)c2ccccc2NC(=O)COc2ccccc2)CC1 | 109 | n | n | 31 | n | n
O=C(Nc1ccccc1)Nc1ccc(Oc2ncnc3cc(Cl)ccc23)nc1 | n | n | n | n | n | n
Cc1cccc(OCCNc2cc(N3CCOCC3)ccc2[N+](=O)[O-])c1 | 26.0 | n | n | 29.6 | n | n
Nc1nc(SCC(=O)N2CCOCC2)n[nH]1 | n | n | n | n | n | n
CC(C)N1CCC(=NNC(=O)c2cccs2)CC1 | 114 | n | n | 46 | n | n
COc1ccc(CCN(C)C/C=C/c2ccccc2)cc1OC | n | n | u | n | n | n
SMILES | Shiga toxin inh | AMA1 RON2 block | AmpC inh detg | Cycloheximide cs | AmpC inh no detg | SARS PLP yeast
COc1ccc(C)cc1NC(=O)Nc1ccccc1 | n | n | n | n | n | n
Cn1cccc1/C=N/N1CCN(c2ccccc2)CC1 | 130.3 | u | n | 40.8 | n[11.4 µM] | n
CCc1cccc(C)c1NC(=O)CSc1nnc(N)s1 | x | x | n | x | x | x
COc1cc(-c2nc3ccccn3c2NCC2CCCO2)ccc1O (stereo not given) | n | n | u | n | n | n
CC(=O)N(C)c1ccc(OCC(O)CN(c2ccccc2C)S(=O)(=O)c2ccc(C)cc2)cc1 (stereo not given) | n | n | n | n | n | n
O=C(Cc1ccc(Cl)cc1)NCc1ccccc1Cl | n | n | n | 50 | n | n
